Assay results published in PubChem BioAssay (NCI).
Compounds without any hit were thinned out: in the full panel of roughly 83,000, 20% have a hit.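 Values shown are percent growth following 48 h exposure of cells in 96-well plates to a single concentration of compound; below 10 was considered active.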 Active and inactive are the calls of the source.

System: HL-60(TB) leukemia
Assay: NCI-60 one-dose screen, 48 h (100 = growth as untreated, 0 = no growth, -100 = all killed)
Conditions: 10 µM unless noted

SMILES	growth
NCCNc1nc2ccccc2c2c(=O)c3cccc(F)c3sc12	53% (inactive)
COc1ccc2nc(NC(=O)c3cccnc3Nc3ccc(S(N)(=O)=O)cc3)sc2c1	54.5% (inactive)
COc1ccc(Oc2nc(Nc3ccc(N4CCCCC4)nc3)ncc2NC(=O)c2cc(OC)cc(OC)c2)cc1	0.492% (active)
CCN(CC)c1ccc(CNc2cc(C)nc3ccccc23)cc1	81.1% (inactive)
O=C(O)[C@@H](Cc1ccc2ccccc2c1)NC(=O)n1c2ccccc2c2ccccc21	6.8% (active)
CC(=O)Nc1nc(C)c(C(=O)N/N=C/c2cccs2)s1	130% (inactive)
CCCCCCCCCC(=O)Oc1ccc(/C(=C(/C)Cc2cccc(OC)c2)c2ccc(OCCN(C)C)cc2)cc1	112% (inactive)
C=CCCCCCCCCCOC(C)=O	120% (inactive)
COc1cc(NC(=O)c2cccc(-c3cc(=O)c4c(OC)c(OC)c(OC)cc4o3)c2)cc(OC)c1OC	36% (inactive)
NS(=O)(=O)Oc1ccc(-c2ccc3sccc3c2)cc1	99.7% (inactive)
O=C(O)c1ccccc1C(=O)c1ccc(I)cc1	93.1% (inactive)
Cc1c2c(c(C)c3c1oc1cc(O)ccc13)C(=O)N(CCN1CCCCC1)C2=O	99.3% (inactive)
CSc1cc(SC)ncn1	101% (inactive)
CN(CCOc1ccc(CC2SC(=O)NC2=O)cc1)c1ccccn1 (stereo not given)	128% (inactive)
CCc1cc(C)cc(O)c1	105% (inactive)
Clc1ccc(CNc2ccc3nc(CCC4CCCCC4)[nH]c3c2)cc1	24.8% (inactive)
Cc1cccc(NCc2cn(-c3ccc(C(=O)O)cc3)nc2-c2ccc(C(=O)O)cc2)n1	101% (inactive)
NC(=O)NCC1CCCCC1	91.3% (inactive)
COc1cc(/C=C/C(=O)c2cccs2)ccc1OCc1ccc(Cl)nc1	72.6% (inactive)
COC(=O)/C=C1\SC(=Nc2ccc(F)cc2)N(CCc2c[nH]c3ccccc23)C1=O	73.7% (inactive)

SMILES	growth
O=c1c2ccccc2n(C[C@H]2CO2)c2ccccc12	-44.5% (active)
C[C@@H]1C[C@@H]([C@@H](CC2CC(=O)NC(=O)C2)OC(=O)CC(=O)c2ccccc2)C(=O)[C@@H](C)C1	13% (inactive)
COc1ccc(CCN2CC=Cn3c2nc2ccccc2c3=O)cc1	-8.02% (active)
CC(C)c1ccc(C(=O)Nc2nc3ccc(O)c(CN(C)C)c3s2)cc1	76.8% (inactive)
CCCOc1ccc2nc(NC(=O)OC)[nH]c2c1	3.05% (active)
COc1ccc2oc3c(ccc[n+]3C)c(=O)c2c1	109% (inactive)
CCCn1nc(C(=O)N(C)Cc2ccccc2)c2c1CCC(N1CCc3ccccc31)C2 (stereo not given)	98% (inactive)
CCCCCCNC(=O)Oc1ccc(/C(=C(\C)c2ccccc2)c2ccc(OCCCN(C)C)cc2)cc1	78% (inactive)
Nc1nc(Nc2ccc(F)cc2)nn1C(=O)c1cc(Cl)ccc1Cl	65.1% (inactive)
CCN(C(=O)CCl)C(C)(C)C(SSSC(c1ccc(Cl)cc1)C(C)(C)N(CC)C(=O)CCl)c1ccc(Cl)cc1 (stereo not given)	42.1% (inactive)
O=C(/C=C/c1c[nH]c2ccccc12)c1cc2ccccc2o1	37.9% (inactive)
CCCCCCCCCCC(C)Br (stereo not given)	93.1% (inactive)
CCCc1n(Cc2ccc3ccccc3n2)cc[n+]1Cc1ccc2ccccc2c1	-53.7% (active)
CN1CCN(CCCOC(=O)c2c3c(n4ccccc24)C(=O)c2ncccc2C3=O)CC1	30% (inactive)
COc1ccc(-c2nc(Cl)c3c(C)nn(-c4ccc(F)cc4)c3n2)cc1	98.3% (inactive)
Fc1ccccc1-c1nc(-c2nc3cc(Cl)c(Cl)cc3[nH]2)c2ccccn12	81.6% (inactive)
O=C1c2ccccc2OC=C(c2ccccc2)N1CCCCNc1ccc(S(=O)(=O)Nc2ncccn2)cc1	73.1% (inactive)
COc1ccc(-c2nn(-c3cccc(Cl)c3)cc2/C=C2\C(=N)N(c3ccccc3)N=C2N)cc1	9.27% (active)
COc1cc2ncnc(Nc3cccc(Cl)c3F)c2cc1OC(=O)N1CCN(C)C[C@H]1C	102% (inactive)
CCn1cc2c(cc1=O)-c1nc3ccccc3c3ccnc(c13)C2=O	93.9% (inactive)
